The values that follow come from the supplement of paper PMC9950053.

Each structure is given as a SMILES string. Where a name gives a salt, the structure may show the parent alone.

The experiment concerns Danio rerio larvae (5 dpf). In words: habituation (activity change first vs second 5 min of 1-s interval sound, period 17) minus DMSO control (percentage points); higher = larger habituation measure than DMSO larvae. The following applies: 10 µM; exposure time: 3 h pre-incubation + 3 h imaging. Here is the method:
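Wild-type 5 dpf zebrafish larvae (n=48 per drug, 96-well plates, 28.5 °C) were exposed to Tocris FDA-approved library compounds at 10 µM (0.1% DMSO) for 3 h before and 3 h during imaging. Images were taken every 6 s during visual and acoustic stimuli, and larvae were tracked with Z-LaP Tracker. Each measure is the treated-group mean minus the DMSO control mean (n=844), in percentage points. This mapping covers compounds with 5-character plate codes.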
Turning to `COc1ccc(C(CN(C)C)C2(O)CCCCC2)cc1` (stereo unspecified) [Venlafaxine hydrochloride], the habituation is -5.52.
